Activity calls are given as the source filed them. Rule for the calls: active = hit-call score of the fitted dose curve at least 0.9, where 1 is the maximum; inactive = score below 0.9.
Legend:
[1] = ATG_PBREM_CIS: Attagene CIS-FACTORIAL HepG2 Assay for human Phenobarbital-responsive Enhancer Module (PBREM) (AID 2282955); settings: HepG2 PBREM cis-reporter, Attagene multiplexed transcription; actives raise or lower the signal
Procedure, shortened: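 HepG2, transient MRTU transfection, 24 h dosing; RNA → oligo(dT) RT → PCR → 6-FAM extension → HpaI → CE. Bidirectional fit vs DMSO.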

[2] = target: Paired box protein Pax-6 (Homo sapiens) (UniProt P26367); test: ATG_Pax6_CIS: Attagene CIS-FACTORIAL HepG2 Assay for human Paired Box 6 (PAX6) (AID 2282956); settings: HepG2 CIS-FACTORIAL PAX6 reporter transcription, RNA readout; actives raise or lower the signal
Chain of Paired box protein Pax-6 (Homo sapiens) (P26367 whole entry, looked up): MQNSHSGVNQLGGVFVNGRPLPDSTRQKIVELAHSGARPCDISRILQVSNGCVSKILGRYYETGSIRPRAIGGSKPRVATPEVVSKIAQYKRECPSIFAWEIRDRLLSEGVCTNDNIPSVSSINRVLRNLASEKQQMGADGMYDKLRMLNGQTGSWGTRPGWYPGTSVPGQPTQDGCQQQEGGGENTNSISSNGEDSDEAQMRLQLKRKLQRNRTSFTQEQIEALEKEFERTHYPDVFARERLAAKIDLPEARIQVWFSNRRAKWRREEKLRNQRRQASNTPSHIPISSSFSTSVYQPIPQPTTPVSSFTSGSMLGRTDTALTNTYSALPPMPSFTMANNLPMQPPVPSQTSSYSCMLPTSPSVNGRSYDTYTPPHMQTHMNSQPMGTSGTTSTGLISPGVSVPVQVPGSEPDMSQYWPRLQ
Procedure, shortened: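 HepG2 cells transiently transfected with cis-promoter-driven multiplexed reporter units sensing endogenous transcription factor activity; 24 h chemical exposure. Reporter mRNA quantified by RT-PCR, 6-FAM labelling, HpaI digestion and capillary electrophoresis; bidirectional fit versus DMSO baseline.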

[3] = ATG_PXRE_CIS: Attagene CIS-FACTORIAL HepG2 Assay for human Pregnane X Receptor Element (PXRE) (AID 2282957); settings: HepG2 Attagene CIS-FACTORIAL PXRE reporter, mRNA; actives raise or lower the signal
Procedure, shortened: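 Multiplexed cis-reporter assay in transiently transfected human HepG2 cells; 24 h chemical exposure. Reporter transcripts quantified by RT-PCR with fluorescent labeling and capillary electrophoresis.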

[4] = ATG_PPRE_CIS: Attagene CIS-FACTORIAL HepG2 Assay for human Peroxisome Proliferator-activated Response Element (PPRE) (AID 2282958); settings: HepG2 PPRE cis-element reporter, Attagene transcription factor profiling; actives raise or lower the signal
Procedure, shortened: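 Transcript-level reporter induction in transfected HepG2 cells after 24 h chemical exposure, quantified by fluorescence from RT-PCR products separated by capillary electrophoresis.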

[5] = ATG_RORE_CIS: Attagene CIS-FACTORIAL HepG2 Assay for human RAR-related Orphan Receptor Element (RORE) (AID 2282959); settings: HepG2 Attagene cis-factorial RORE reporter, mRNA; actives raise or lower the signal
Procedure, shortened: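 Multiplexed reporter assay measuring mRNA induction from a cis promoter element in transiently transfected HepG2 cells after 24 h treatment. Detection via RT-PCR and capillary electrophoresis fluorescence; DMSO serves as baseline.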

[6] = ATG_Sox_CIS: Attagene CIS-FACTORIAL HepG2 Assay for human SRY-box transcription factor (SOX) (AID 2282960); settings: HepG2 Attagene cis-factorial SOX reporter, mRNA; actives raise or lower the signal
Procedure, shortened: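 Cells were transfected with reporter constructs under cis-regulatory promoters, then exposed to chemicals for 24 h. Reporter transcripts were quantified by fluorescence after RT-PCR and capillary electrophoresis; activity was fitted in both directions against DMSO.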

[7] = target: Transcription factor Sp1 (Homo sapiens) (UniProt P08047); test: ATG_Sp1_CIS: Attagene CIS-FACTORIAL HepG2 Assay for human Specificity Protein 1 (Sp1) (AID 2282961); settings: HepG2 Sp1 cis-reporter transcription, actives raise or lower the signal
Chain of Transcription factor Sp1 (Homo sapiens) (P08047 whole entry, looked up): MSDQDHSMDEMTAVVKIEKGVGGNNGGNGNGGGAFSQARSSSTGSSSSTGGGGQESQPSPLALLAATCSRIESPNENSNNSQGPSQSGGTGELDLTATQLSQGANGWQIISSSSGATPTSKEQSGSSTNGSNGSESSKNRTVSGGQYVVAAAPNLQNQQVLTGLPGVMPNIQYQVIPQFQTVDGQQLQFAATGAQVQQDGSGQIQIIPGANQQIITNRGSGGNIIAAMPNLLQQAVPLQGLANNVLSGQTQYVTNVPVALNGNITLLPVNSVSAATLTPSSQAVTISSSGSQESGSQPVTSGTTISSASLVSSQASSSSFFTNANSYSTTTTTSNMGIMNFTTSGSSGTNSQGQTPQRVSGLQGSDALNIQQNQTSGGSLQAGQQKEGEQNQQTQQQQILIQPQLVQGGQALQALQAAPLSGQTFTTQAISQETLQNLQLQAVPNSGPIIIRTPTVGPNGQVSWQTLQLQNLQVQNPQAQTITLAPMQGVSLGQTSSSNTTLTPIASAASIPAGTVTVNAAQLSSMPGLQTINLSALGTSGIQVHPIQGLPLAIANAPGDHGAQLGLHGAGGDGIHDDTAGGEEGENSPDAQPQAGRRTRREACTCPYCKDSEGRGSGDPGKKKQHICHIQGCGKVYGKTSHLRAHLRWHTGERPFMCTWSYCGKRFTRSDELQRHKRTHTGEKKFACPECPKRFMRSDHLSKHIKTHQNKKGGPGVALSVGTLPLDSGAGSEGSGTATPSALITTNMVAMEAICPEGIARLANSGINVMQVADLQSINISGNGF
Procedure, shortened: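 Measures mRNA induction of an Sp1-linked reporter in HepG2 cells 24 h post-dosing. Multiplexed reporters read by RT-PCR and capillary electrophoresis; DMSO serves as negative control and baseline.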

[8] = ATG_SREBP_CIS: Attagene CIS-FACTORIAL HepG2 Assay for human Sterol Regulatory Element Binding (SREBP) (AID 2282962); settings: HepG2 Attagene cis-factorial SREBP reporter, mRNA; actives raise or lower the signal
Procedure, shortened: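 HepG2 cells transiently transfected with multiplexed cis-promoter reporter units sensing endogenous transcription factors; reporter mRNA measured 24 h after dosing by RT-PCR, 6-FAM labeling, HpaI digestion and capillary electrophoresis. Bidirectional fit versus DMSO.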

[9] = target: Signal transducer and activator of transcription 3 (Homo sapiens) (UniProt P40763); test: ATG_STAT3_CIS: Attagene CIS-FACTORIAL HepG2 Assay for human Signal Transducer and Activator of Transcription 3 (STAT3) (AID 2282963); settings: HepG2, Attagene cis-factorial STAT3 reporter transcription; actives raise or lower the signal
Chain of Signal transducer and activator of transcription 3 (Homo sapiens) (P40763 whole entry, looked up): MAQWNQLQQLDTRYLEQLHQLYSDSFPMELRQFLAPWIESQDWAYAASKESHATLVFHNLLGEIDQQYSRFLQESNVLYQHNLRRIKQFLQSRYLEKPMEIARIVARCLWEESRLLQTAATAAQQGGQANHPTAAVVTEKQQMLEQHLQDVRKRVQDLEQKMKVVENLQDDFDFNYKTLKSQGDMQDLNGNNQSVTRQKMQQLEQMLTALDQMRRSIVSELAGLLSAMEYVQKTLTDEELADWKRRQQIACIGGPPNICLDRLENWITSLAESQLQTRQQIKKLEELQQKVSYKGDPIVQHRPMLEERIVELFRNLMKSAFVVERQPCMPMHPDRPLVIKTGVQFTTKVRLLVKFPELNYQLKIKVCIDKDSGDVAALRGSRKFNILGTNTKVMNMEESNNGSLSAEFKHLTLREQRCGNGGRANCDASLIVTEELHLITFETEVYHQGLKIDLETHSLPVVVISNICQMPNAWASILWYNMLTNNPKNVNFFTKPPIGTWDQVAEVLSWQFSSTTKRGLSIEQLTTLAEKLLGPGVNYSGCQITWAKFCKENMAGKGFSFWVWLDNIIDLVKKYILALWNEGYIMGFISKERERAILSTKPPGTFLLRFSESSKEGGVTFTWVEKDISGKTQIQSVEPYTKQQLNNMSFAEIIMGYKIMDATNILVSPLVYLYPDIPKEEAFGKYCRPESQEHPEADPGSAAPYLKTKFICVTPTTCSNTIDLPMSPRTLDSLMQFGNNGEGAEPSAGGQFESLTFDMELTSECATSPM
Procedure, shortened: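 After a 24 h compound incubation, total RNA from MRTU-transfected HepG2 cells was converted to cDNA and reporter sequences PCR-amplified, labelled and profiled by capillary electrophoresis. Gain and loss of signal were referenced to DMSO.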

[10] = ATG_TA_CIS: Attagene CIS-FACTORIAL HepG2 Assay for human TA Basal Promoter (AID 2282964); settings: HepG2 Attagene CIS-factorial TA basal promoter reporter; actives raise or lower the signal
Procedure, shortened: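 HepG2 cells transiently transfected with multiple reporter units under cis promoter elements, reporting endogenous transcription factor activity; this endpoint tracks the TA basal promoter as background control. Reporter mRNA after 24 h dosing measured by RT-PCR/capillary electrophoresis; bidirectional fits versus DMSO.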

Measured: AC50

C=C(C)C(=O)OCC(F)(F)C(F)(F)C(F)(F)C(F)F
inactive: [1] | [2] | [3] | [4] | [5] | [6] | [7] | [8] | [9] | [10]

O=S(=O)(O)CCC(F)(F)C(F)(F)C(F)(F)C(F)(F)F
inactive: [1] | [2] | [3] | [4] | [5] | [6] | [7] | [8] | [9] | [10]

CCCCCCCCn1sc(Cl)c(Cl)c1=O
active: [3] 4.27 µM | [8] 14.5 µM | [10] 8.12 µM
inactive: [1] | [2] | [4] | [5] | [6] | [7] | [9]

OCC1CCCO1 (stereo unspecified)
inactive: [1] | [2] | [3] | [4] | [5] | [6] | [7] | [8] | [9] | [10]

COC(=O)c1ccc(C=O)cc1
inactive: [1] | [2] | [3] | [4] | [5] | [6] | [7] | [8] | [9] | [10]

O=C(F)C1(F)C(F)(F)C(F)(F)C(F)(F)C(F)(F)C1(F)F
inactive: [1] | [2] | [3] | [4] | [5] | [6] | [7] | [8] | [9] | [10]

CCCCC(CC)COC(=O)c1ccc(N(C)C)cc1 (stereo unspecified)
inactive: [1] | [2] | [5] | [6] | [7] | [8] | [9] | [10]
active: [3] 8.25 µM | [4] 32.6 µM

Cc1cccc(C)n1
inactive: [1] | [2] | [3] | [4] | [5] | [6] | [7] | [8] | [9] | [10]

NC(O)(C(F)(F)F)C(F)(F)F
inactive: [1] | [2] | [3] | [4] | [5] | [6] | [7] | [8] | [9] | [10]

CCCCOC(=O)[C@H](C)O
inactive: [1] | [2] | [3] | [5] | [6] | [7] | [8] | [9]

CCCCCCCCCc1ccc(OCCO)cc1
inactive: [1] | [4] | [5] | [6] | [10]
active: [2] 24.3 µM | [3] 0.64 µM | [7] 13.3 µM | [8] 3.56 µM | [9] 19.5 µM

C[C@]12CC[C@H]3C(=CCc4cc(O)ccc43)[C@@H]1CCC2=O
active: [3] 26.6 µM
inactive: [1] | [2] | [4] | [5] | [6] | [7] | [8] | [9] | [10]

CCN(CC)c1ccc(N=Nc2ccccc2)cc1
inactive: [2] | [6] | [7] | [8] | [10]
active: [1] 8.89 µM | [3] 3.99 µM | [4] 4.8 µM | [5] 8.12 µM | [9] 27.6 µM

O=C(O)C(F)(F)OC(F)(F)C(F)(F)OC(F)(F)C(F)(F)OC(F)(F)F
inactive: [1] | [2] | [3] | [5] | [6] | [7] | [8] | [9] | [10]
active: [4] 36.4 µM

CN1CN(C)CN(C)C1
active: [3] 49.5 µM
inactive: [1] | [2] | [4] | [5] | [6] | [7] | [8] | [9] | [10]

CCC(Cc1c(I)cc(I)c(N)c1I)C(=O)O (stereo unspecified)
inactive: [1] | [2] | [5] | [9] | [10]
active: [3] 151 µM | [4] 39.7 µM | [6] 137 µM | [7] 88.5 µM | [8] 24.1 µM

CC(C)C(=O)OCc1ccccc1
inactive: [1] | [2] | [3] | [5] | [6] | [7] | [8] | [9] | [10]

CC1=CCC(=O)O1
inactive: [1] | [2] | [5] | [6] | [7] | [8] | [9] | [10]
active: [3] 26.7 µM

CC(C)(C)c1cc(CCC(=O)OCC(COC(=O)CCc2cc(C(C)(C)C)c(O)c(C(C)(C)C)c2)(COC(=O)CCc2cc(C(C)(C)C)c(O)c(C(C)(C)C)c2)COC(=O)CCc2cc(C(C)(C)C)c(O)c(C(C)(C)C)c2)cc(C(C)(C)C)c1O
inactive: [1] | [2] | [5] | [6] | [7] | [8] | [9]
active: [3] 21.3 µM

CC(C)(C)c1cc(Cc2cc(C(C)(C)C)c(O)c(C(C)(C)C)c2)cc(C(C)(C)C)c1O
active: [3] 0.513 µM
inactive: [1] | [2] | [5] | [6] | [7] | [8] | [9] | [10]

NS(=O)(=O)C(F)(F)C(F)(F)C(F)(F)C(F)(F)C(F)(F)C(F)(F)F
active: [3] 41 µM
inactive: [1] | [2] | [5] | [6] | [7] | [8] | [9] | [10]

COc1ccccc1C=O
inactive: [1] | [2] | [3] | [5] | [6] | [7] | [8] | [9]

CCN(CC)c1ccc(C=O)c(O)c1
active: [5] 38.1 µM
inactive: [1] | [2] | [3] | [6] | [7] | [8] | [9] | [10]

O=C(O)CCC(F)(F)C(F)(F)C(F)(F)F
inactive: [1] | [2] | [3] | [5] | [6] | [7] | [8] | [9] | [10]

OCC(F)(F)C(F)(F)C(F)(F)C(F)(F)C(F)(F)C(F)(F)C(F)(F)C(F)(F)CO
active: [3] 16.6 µM
inactive: [1] | [2] | [5] | [6] | [7] | [8] | [9]

Source: PubChem BioAssay (EPA / NIEHS)
